# From ChEMBL document CHEMBL3988442, “University of Dundee, Small-Polar-MMV Screening Library” (2021)
# The campaign covered roughly 53,000 compounds. About 900 (1.7%) showed an effect of 50% or more. The list comes from a sample in which strong results are over-represented; it also holds similar structures and randomly drawn compounds.
# Tested on: Mycobacterium tuberculosis
# Test: Cornell - Phenotypic assay to identify agents that inhibit growth of Mycobacterium tuberculosis
# Type: functional
# Design: scale not given: direction of the effect not stated beside the values
# Settings: 10 mM as filed; unlikely as a test dose
row,Structure (SMILES),Percent Effect [%]
1,COc1cccc(C2CC(=O)Nc3nc(N)sc32)c1OC (stereo not given),76.98
2,O=C(O)C(F)(F)F.O=C(O)C(F)(F)F.c1cncc(-c2ccc3c(c2)CCC32CCN(Cc3ccco3)CC2)c1,82.31
3,Cc1nc(Cn2c3c(ccc2=O)CC(NC(N)=O)CC3)cs1 (stereo not given),-11.16
4,O=C(C1CC1)N1CCC2(CC1)OCCO2,-14.17
5,CCC1=N[C@@]2(CC[C@@H]3CN(CC4CC4)C[C@@H]32)C(=O)N1CC.O=C(O)C(F)(F)F,7.399
6,CN(C)CCN1CC(C(=O)N(C)Cc2cc3cc(F)ccc3[nH]2)CC1=O (stereo not given),29.76
7,c1cc(-c2ccc3c(c2)C2(CC3)CCN(c3nncs3)CC2)ccn1,26.32
8,CCCc1nc(N2CCC(C)CC2)c2c(n1)c(C)nn2CC,17.45
9,CCn1nc(C)cc1C(=O)N1C[C@@H]2C[C@@H](c3nnc(C)[nH]3)O[C@@H]2C1,-8.9
10,CC(O)CCN(C)C(=O)Nc1cc(F)cc(Br)c1 (stereo not given),23
11,CN1CCOC(c2cncc(CCC(=O)N(C)C)n2)C1 (stereo not given),-44.27
12,Cc1cc(NCc2cccc(C#N)c2)ccc1Br,50.78
13,Cc1oncc1C(=O)N1CCOCC2(CCN(c3ccccn3)C2)C1.O=C(O)C(F)(F)F (stereo not given),-11.19
14,Cc1csc(CNc2cccc(OCCN3CCCC3)c2)n1,34.79
15,Cc1cc(C)c(CNC(=O)NCC(O)c2ccccc2F)c(=O)[nH]1 (stereo not given),-14.22
16,CC(C)NC(=O)Nc1nc2c(s1)CN(C(=O)NCc1cccs1)CC2,53.32
17,CCSc1ncccc1C(=O)NCc1ccc(N(C)C)cc1,4.638
18,O=C(Nc1ccccc1OC1CCOC1)c1ccon1 (stereo not given),-36.9
19,Cc1nc(N2CCOCC2)nc(C)c1NC(=O)Cc1ccc(Cl)cc1,-26.81
20,Cc1cc(N(C)Cc2ccsc2)n2nc(C)c(C)c2n1,80.58
21,CN(C(=O)NC1CC1)C1CCN(c2ccc(Cl)cc2)CC1,17.37
22,COc1ccccc1OC1CCN(c2nccc(N)n2)CC1,-15.16
23,CCOCC1CCN(C(=O)C(c2ccccc2F)N(C)C)CC1 (stereo not given),28.27
24,CC1Cn2c(nc3c2c(=O)[nH]c(=O)n3C)O1 (stereo not given),-12.37
25,CC(C)c1ncc(CN2CCCC2c2[nH]ncc2C(=O)N(C)C)cn1 (stereo not given),-22.16
26,Fc1cccc(N2CCCC3(CN(Cc4nccs4)CCO3)C2)c1.O=C(O)C(F)(F)F.O=C(O)C(F)(F)F (stereo not given),39.92
27,O[C@@H]1CN(c2cnc3ccccc3n2)CC[C@H]1c1ccc2c(c1)OCO2,102.9
28,Cc1cc(NC(=O)c2ccccc2Br)n(C)n1,11.86
29,COc1cc(C)nc(N2CCN(C(=O)c3ccn(C)c(=O)c3)CC2)n1,29.4
30,Cc1cc(C)n(C2CN(c3ncnc4[nH]ccc34)C2)n1,-54.22
